Results filed as inconclusive are left out. A number with no mark means an inactive call. Activity calls are given as the source filed them. Calls come from the whole dose curve; as a rule, active = well fitted curve in the direction sought with a large enough effect; inconclusive = small, poorly fitted or top-dose-only effect, or another doubt; inactive = no such curve, though single readings can be large; an effect the other way counts as inactive or inconclusive.

For one assay, the system named is MKL-1. Nature of the assay: qHTS assay to identify novel small-molecules to repurpose for Merkel cell carcinoma treatment (AID 1296009). Note: nearly all actives have a fitted effect of over 60% in size. The conditions noted are these: MCC and control cell lines, CellTiter-Glo viability, 72 h; series mostly up to 46 µM. Put shortly: (§1)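 Cell viability measured by CellTiter-Glo following 72 hr compound treatment at 37 degree celsius, with NPC and MIPE libraries tested in 8- and 11-point concentration series.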
On the technique in general: Quantitative high-throughput screening tests each substance at several concentrations.

In a further assay the test system is MKL-2. The assay is described as above. The following applies: MCC and control cell lines, CellTiter-Glo viability, 72 h; series mostly up to 46 µM. Put shortly:
as §1
In general terms: In ATP-based viability assays light output follows the ATP content of the culture.

Another assay has as its system UISO. Described as above. The following applies: MCC and control cell lines, CellTiter-Glo viability, 72 h; series mostly up to 46 µM. An outline of the steps: as §1
For another assay, the system named is WaGa. The description is as above. The conditions noted are these: MCC and control cell lines, CellTiter-Glo viability, 72 h; series mostly up to 46 µM. Put shortly: as §1
Another assay has as its system CASKI. Kind of assay: Primary qHTS to identify gynecologic anti-cancer compounds using libraries of approved drugs and bioactive compounds (AID 1345084). Note: nearly all actives have a fitted effect of over 55% in size. The conditions noted are these: Gynecologic cancer cell panel viability, ATPlite luminescence, 48 h; series mostly up to 57.5 µM. Put shortly:
(§2)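 In this quantitative HTS, cell killing is estimated from loss of ATP-dependent luciferase light. Cells see five compound concentrations over a 48 h exposure.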

In a further assay the test system is Es-2. The description is as above. The following applies: Gynecologic cancer cell panel viability, ATPlite luminescence, 48 h; series mostly up to 57.5 µM. An outline of the steps: as §2
The next assay relates to HeLa. The description is as above. The conditions noted are these: Gynecologic cancer cell panel viability, ATPlite luminescence, 48 h; series mostly up to 57.5 µM. Put shortly: as §2
The test system of the next assay is PA-1. Described as above. The conditions noted are these: Gynecologic cancer cell panel viability, ATPlite luminescence, 48 h; series mostly up to 57.5 µM. An outline of the steps: as §2
The subject of another assay is Tov-21-G. The assay is described as above. The conditions noted are these: Gynecologic cancer cell panel viability, ATPlite luminescence, 48 h; series mostly up to 57.5 µM. Put shortly: as §2
The next assay deals with Tov112D. The description is as above. The conditions noted are these: Gynecologic cancer cell panel viability, ATPlite luminescence, 48 h; series mostly up to 57.5 µM. Put shortly: as §2
Another assay concerns C33A. The assay is described as above. The conditions noted are these: Gynecologic cancer cell panel viability, ATPlite luminescence, 48 h; series mostly up to 57.5 µM. An outline of the steps: as §2
Another assay relates to CAOV3. Described as above. The following applies: Gynecologic cancer cell panel viability, ATPlite luminescence, 48 h; series mostly up to 57.5 µM. An outline of the steps:
as §2

A further assay deals with Hek293T. Described as above. The conditions noted are these: Gynecologic cancer cell panel viability, ATPlite luminescence, 48 h, control line for the selectivity index; series mostly up to 57.5 µM. Put shortly: as §2
Another assay has as its system JEG-3. Described as above. The conditions noted are these: Gynecologic cancer cell panel viability, ATPlite luminescence, 48 h; series mostly up to 57.5 µM. Put shortly: as §2
For the next assay, the system named is OV90. The description is as above. The following applies: Gynecologic cancer cell panel viability, ATPlite luminescence, 48 h; series mostly up to 57.5 µM. An outline of the steps: as §2
Another assay concerns SKOV3. The description is as above. The conditions noted are these: Gynecologic cancer cell panel viability, ATPlite luminescence, 48 h; series mostly up to 57.5 µM. Put shortly: as §2
Assay [1] is described as follows: qHTS assay to identify inhibitors of the type 1 interferon - major histocompatibility complex class I in skeletal muscle: Counter screen cell viability and HiBit confirmation (AID 1347412). For all read-outs here: nearly all actives have a fitted effect of over 60% in size. The following applies: iHSKM muscle cells + IFN-b, HiBiT or CellTiter-Glo, 24 h; for activity change, negative = inhibition: at 45.9 µM (top of the series). An outline of the steps: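 Duplicate plates, pinned identically: one read for HiBiT-tagged endogenous HLA-B luminescence, the other for ATP-content viability via CellTiter Glo. Cells were genome-engineered human myoblasts given 4 ng/ml IFN-b; compounds 12-pt, 1:3 from 46 uM final; 24 hr exposure.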
% is set by controls: 0 for no effect and ±100 for the full control effect; potency is the fitted concentration of half-maximal effect.

Consider `CCN(CC)CCNC(=O)c1ccc2nc(-c3ccccc3)c(-c3ccc(CN4CCC(n5c(=O)[nH]c6ccccc65)CC4)cc3)nc2c1`, for which the Potency with MKL-1 was 1.32 µM (active); with MKL-2, 1.18 µM (active); in the assay on UISO it was 16.6 µM (active); in the assay with WaGa it was 7.43 µM (active). Besides, the Potency entry in the assay on CASKI, with Es-2, with HeLa, in the assay on PA-1, in the assay on Tov-21-G and in the assay with Tov112D was “inactive” in each case.
In the case of `CNC(=O)c1ccc(-c2cnc3ncc(Cc4ccc5ncccc5c4)n3n2)cc1F`, the Potency result in the assay on MKL-1, with MKL-2, in the assay on UISO, in the assay with WaGa, in the assay on C33A and in the assay with CAOV3 was “inactive” in each case. Besides, the Potency result in the assay with CASKI, in the assay with Es-2, with HeLa, with Hek293T, with JEG-3 and with OV90 was “inactive” in each case. The Potency entry in the assay with PA-1, in the assay on SKOV3, in the assay with Tov-21-G and in the assay with Tov112D was “inactive” throughout.
As for `C#Cc1cccc(Nc2ncnc3cc(OC)c(OCCCCCCC(=O)NO)cc23)c1`, the Potency was 0.935 µM (active) with MKL-1; 0.105 µM (active) with MKL-2; 2.09 µM (active) in the assay with UISO; 0.105 µM (active) with WaGa; 3.55 µM (active) in the assay on C33A; 7.94 µM (active) with CAOV3. In addition, the Potency in the assay on CASKI is 6.31 µM (active); in the assay with Es-2, 10 µM (active); with HeLa it was 6.31 µM (active); with JEG-3 it was 10 µM (active); with OV90 it was 5.62 µM (active); in the assay on PA-1 it was 5.01 µM (active). Moreover, the Potency is 8.91 µM (active) with SKOV3, 10 µM (active) in the assay on Tov-21-G, 7.08 µM (active) with Tov112D and 2.49 µM (active) in assay [1] (HiBiT). Besides, the activity change, negative = inhibition in assay [1] (Viability) is -17%.
Turning to `O=C(c1cncc(Br)c1)N1CCC(N2CCCC2)CC1`, the Potency result with MKL-1, in the assay with MKL-2, in the assay on UISO, in the assay on WaGa, in the assay with C33A and in the assay on CAOV3 was “inactive” throughout. Besides, the Potency entry with CASKI, in the assay on Es-2, with HeLa, in the assay with Hek293T, in the assay on JEG-3 and with OV90 was “inactive” in each case. Besides, the Potency result in the assay on PA-1, in the assay with SKOV3, with Tov-21-G and in the assay with Tov112D was “inactive” each time.
Consider `Cc1cc(Nc2ncnc3ccc(-c4ccc(CNCCS(C)(=O)=O)o4)cc23)ccc1Oc1ccn2ncnc2c1`, for which the Potency with MKL-1 was 14.8 µM (active); in the assay with MKL-2 it was 18.7 µM (active); in the assay with UISO, 14.8 µM (active); with WaGa, 5.26 µM (active). The Potency entry in the assay with C33A, with CAOV3, in the assay on CASKI, in the assay on Es-2, with HeLa and in the assay on Hek293T was “inactive” each time. In addition, the Potency result with JEG-3, with OV90, in the assay on PA-1, with SKOV3, in the assay with Tov-21-G and in the assay on Tov112D was “inactive” each time.
With `CNC(=O)c1c(F)cccc1Nc1nc(Nc2cc3c(cc2OC)CCN3C(=O)CN(C)C)nc2[nH]ccc12`, the Potency in the assay on MKL-1 is 18.7 µM (active); in the assay with MKL-2, 5.9 µM (active); with UISO, 5.9 µM (active); in the assay on WaGa it was 18.7 µM (active); in [1] (Viability), 24.9 µM (active). Besides, the Potency result with C33A, with CASKI, in the assay on Es-2, in the assay with HeLa, in the assay on Hek293T and in the assay on JEG-3 was “inactive” throughout. Besides, the Potency result with OV90, in the assay on Tov-21-G and in the assay on Tov112D was “inactive” throughout.
For the compound `CNC(=O)c1nn(C)c2c1C(C)(C)Cc1cnc(Nc3ccc(N4CCN(C)CC4)cc3)nc1-2`, the Potency is 4.69 µM (active) in the assay with MKL-1; 5.26 µM (active) in the assay on MKL-2; 0.235 µM (active) in the assay on UISO; 5.9 µM (active) in the assay on WaGa; 0.631 µM (active) with C33A; 15.8 µM (active) in the assay on CASKI. Also, the Potency is 2.82 µM (active) with HeLa; 7.94 µM (active) in the assay on Hek293T; 11.2 µM (active) in the assay on JEG-3; 2.24 µM (active) in the assay with PA-1; 2.24 µM (active) in the assay on Tov112D; 1.98 µM (active) in [1] (HiBiT). In addition, the activity change, negative = inhibition in assay [1] (Viability) was 28.9%.
With `COc1cc(Nc2ncc(F)c(Nc3ccc4c(n3)N(COP(=O)(O)O)C(=O)C(C)(C)O4)n2)cc(OC)c1OC`, the Potency result in the assay on MKL-1, with MKL-2, with UISO and with WaGa was “inactive” in each case. Besides, the Potency in the assay on CAOV3 is 11.2 µM (active); in the assay on CASKI, 17.8 µM (active); with HeLa, 3.55 µM (active); in the assay on OV90 it was 12.6 µM (active); in the assay with PA-1, 11.2 µM (active); in the assay on SKOV3, 10 µM (active). Further, the Potency in the assay with Tov-21-G is 14.1 µM (active).
With `Nc1nccc(Oc2ccc(NC(=O)c3c[nH]cc(-c4ccc(F)cc4)c3=O)cc2F)c1Cl`, the Potency in the assay on MKL-1 is 5.26 µM (active); in the assay on MKL-2, 14.8 µM (active); in the assay on UISO, 14.8 µM (active); in the assay on WaGa, 2.35 µM (active). Besides, the Potency entry with C33A, with CASKI, with HeLa, with Hek293T, in the assay on JEG-3 and in the assay with OV90 was “inactive” throughout. For the same compound, the Potency entry in the assay on PA-1, in the assay on Tov-21-G and with Tov112D was “inactive” throughout. Moreover, the activity change, negative = inhibition in [1] (Viability) was 1.85%.
Take `COc1cc2c(cc1-c1c(C)noc1C)ncc1[nH]c(=O)n([C@H](C)c3ccccn3)c12`: the Potency is 18.7 µM (active) with MKL-1; 2.64 µM (active) in the assay with MKL-2; 14.8 µM (active) in the assay on UISO; 5.9 µM (active) in the assay on WaGa; 3.98 µM (active) in the assay on CASKI; 12.6 µM (active) in the assay on JEG-3. Moreover, the Potency entry in the assay with C33A, in the assay with CAOV3, in the assay on Hek293T and with PA-1 was “inactive” each time. Also, in [1] (Viability), the activity change, negative = inhibition is 1.25%.
With `O=C(O)CCCc1c[nH]c2ccccc12`, the Potency result in the assay with MKL-1, with MKL-2, with UISO, with WaGa, in the assay with C33A and with CAOV3 was “inactive” in each case. In addition, the Potency result in the assay with CASKI, with Es-2, in the assay with HeLa, in the assay on Hek293T, in the assay on JEG-3 and in the assay on OV90 was “inactive” each time. Also, the Potency result in the assay with PA-1, with SKOV3, in the assay with Tov-21-G and in the assay on Tov112D was “inactive” each time.
As to `CC(C)(O)CCc1ccc(OCc2cc(-c3cccc(OC(F)F)c3)c3ncccc3c2)cc1`, the Potency result in the assay with MKL-1, in the assay with MKL-2, with UISO, with WaGa, in the assay with C33A and in the assay with CAOV3 was “inactive” throughout. The Potency entry in the assay with CASKI, in the assay on Es-2, in the assay on HeLa, with Hek293T, with OV90 and in the assay with PA-1 was “inactive” throughout. Also, the Potency result with Tov-21-G and in the assay with Tov112D was “inactive” each time.

These data come from PubChem BioAssay (NCATS).
